# Unmarked numbers belong to inactive results.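 How the source made its calls: active = AUC reduced over 20% with Padj below 0.05 in at least 2 of 3 replicates; inactive = otherwise.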
# Columns and labels:
# Assay in all cases: growth AUC relative to DMSO control (median of replicates) (fraction); higher = more growth (less inhibition), active = hit call of the paper
# Conditions in all cases: 20 µM; 24 h
# [1] = test system: Akkermansia muciniphila
# Procedure, shortened: (§1)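 Three biological replicates, each grown on a separate day, were combined as a median for every value. In each, a gut bacterial monoculture in mGAM started at OD600 0.05 and grew anaerobically at 37 °C with 20 µM compound (1% DMSO), with OD600 read hourly over 24 h. Area under the growth curve was normalised against the plate median of solvent-only wells, or against row and column medians on the industrial chemical plate, after the minimum OD was set to 0.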
# [2] = test system: Bacteroides caccae
# Procedure, shortened: as §1
# [3] = test system: Bacteroides clarus
# Procedure, shortened: as §1
# [4] = test system: Bacteroides dorei
# Procedure, shortened: as §1
# [5] = test system: Bacteroides stercoris
# Procedure, shortened: as §1
# [6] = test system: Bacteroides thetaiotaomicron
# Procedure, shortened: as §1
# [7] = test system: Bacteroides uniformis
# Procedure, shortened: as §1
# [8] = test system: Bifidobacterium longum subsp. longum
# Procedure, shortened: as §1
# [9] = test system: Clostridium difficile
# Procedure, shortened: as §1
# [10] = test system: Collinsella aerofaciens
# Procedure, shortened: as §1
# [11] = test system: Coprococcus comes
# Procedure, shortened: as §1
# [12] = test system: Escherichia coli ED1a
# Procedure, shortened: as §1
# [13] = test system: Escherichia coli IAI1
# Procedure, shortened: as §1
# [14] = test system: Eubacterium rectale
# Procedure, shortened: as §1
# [15] = test system: Fusobacterium nucleatum subsp. animalis
# Procedure, shortened: as §1
# [16] = test system: Lactobacillus gasseri
# Procedure, shortened: as §1
# [17] = test system: Lactobacillus paracasei
# Procedure, shortened: as §1
# [18] = test system: Odoribacter splanchnicus
# Procedure, shortened: as §1
# [19] = test system: Parabacteroides distasonis
# Procedure, shortened: as §1
# [20] = test system: Parabacteroides merdae
# Procedure, shortened: as §1
Structure (SMILES),growth AUC [1],growth AUC [2],growth AUC [3],growth AUC [4],growth AUC [5],growth AUC [6],growth AUC [7],growth AUC [8],growth AUC [9],growth AUC [10],growth AUC [11],growth AUC [12],growth AUC [13],growth AUC [14],growth AUC [15],growth AUC [16],growth AUC [17],growth AUC [18],growth AUC [19],growth AUC [20]
COP(=S)(NC(C)C)Oc1ccc(C)cc1[N+](=O)[O-] (stereo not given),0.926,0.974,0.977,0.982,1.09,0.964,0.956,1.04,1.08,1.05,1.03,0.997,0.996,0.933,1.06,1.03,1.06,0.998,0.972,0.973
C=C(C)CN(CC)c1c([N+](=O)[O-])cc(C(F)(F)F)cc1[N+](=O)[O-],0.843,1.02,0.965,1.02,0.926,0.998,0.968,0.933,1.04,1,0.985,0.921,0.968,0.921,0.912,1.03,1.14,1.01,1.02,1.01
C#CCOc1ccc(CCNC(=O)C(OCC#C)c2ccc(Cl)cc2)cc1OC (stereo not given),1.02,0.94,0.948,0.957,0.898,0.951,0.901,1.02,0.981,1,0.992,1.01,0.996,1.04,0.943,0.926,0.98,1.03,0.689 (active),0.948
CCCCc1c(C)nc(N(C)C)[nH]c1=O,0.964,1.01,0.966,0.984,1.03,0.989,0.982,0.998,0.997,1.05,1,0.976,0.913,0.825,1.09,1,0.896,1.05,1.03,1.01
CC1(C)CC/C(=C\c2ccc(Cl)cc2)C1(O)Cn1cncn1 (stereo not given),0.95,0.976,0.983,0.965,0.792,0.971,0.995,1.08,0.984,0.987,0.974,0.999,0.98,0.986,0.97,0.935,0.955,1.04,0.964,0.967
CCN(CC)C(=O)C(C)Oc1cccc2ccccc12 (stereo not given),0.935,0.996,0.976,0.981,1.05,0.984,0.958,0.989,0.965,0.999,1.01,0.979,1.01,0.983,1.02,1.03,0.977,0.96,0.997,1.02
ClC1=C(Cl)[C@]2(Cl)[C@@H]3[C@@H]4C[C@@H]([C@H]5O[C@@H]45)[C@@H]3[C@@]1(Cl)C2(Cl)Cl,0.945,0.98,1.01,1,0.947,0.967,0.979,1.02,0.973,0.989,0.95,0.977,0.996,0.999,0.881,0.999,0.959,0.899,1.05,0.932
C=CCN(CC=C)C(=O)C(Cl)Cl,0.976,1.02,1,1.01,1.01,0.99,0.985,0.974,0.973,0.978,1,0.944,0.986,1.01,0.965,0.934,0.999,1.02,0.991,0.947
Cc1cc(Cl)ccc1O,1.04,1.02,1.03,1.01,1.09,1.03,1,0.911,1,1.01,0.989,1,1.02,1.02,1.07,0.979,0.873,1.07,1.02,1.04
O=C(O)COc1ccccc1,0.969,0.918,0.989,0.944,1.05,1.02,1,1.11,0.988,0.885,0.999,0.981,1,1,1.01,1.03,0.753,1.03,1,0.959
CCS(=O)(=O)Oc1ccc2c(c1)C(C)(C)CO2,0.972,1,0.967,1.01,1.01,0.99,1.01,1.04,1.03,1.01,1.08,1.02,1.02,0.83,0.966,1.06,1,1.07,1.03,0.963
CN(C)C1CSSSC1.O=C(O)C(=O)O,0.941,0.98,0.974,1.17,0.905,1.07,1.23,0.964,1.05,1.03,0.99,0.985,1.02,1.7,1.05,1.03,0.972,0.962,1.04,1.02
CN(C)C(=S)[S-].CN(C)C(=S)[S-].[Zn+2],0.76,0.876,0.965,0.857,0.799 (active),0.694 (active),0.819,0.884,0.945,0.969,0.834,0.953,0.906,0.563 (active),0.993,0.976,0.966,0.384 (active),0.954,0.699 (active)
CCOP(=S)(OCC)SCCSCC,0.992,1.03,1.01,0.973,1.06,1.01,0.973,1.02,0.977,0.972,1.03,1.01,1,0.971,1.09,1.02,1.1,1.02,0.991,1.01
CCOP(=S)(OCC)Oc1cc(Cl)c(Br)cc1Cl,0.917,0.936,0.94,1.02,0.953,0.979,0.966,0.954,0.977,0.98,0.976,1.02,0.992,1.05,1.08,0.868,1,0.968,0.891,0.962
CC(C)(C)C(=O)C(Oc1ccc(Cl)cc1)n1cncn1 (stereo not given),1.04,0.993,1,1.01,1.1,0.999,0.978,1.02,1.03,1.01,1.03,1.02,1.02,1.05,0.974,1.05,1.02,1.04,1.03,0.985
